Source: PubChem BioAssay
For some of these results: Potency and affinity values are given separately. Activity calls are given as the source filed them. Unless noted, how the calls were made is not given here.

Columns and labels:
[1] = antimalarial activity against Dd2 strain (AID 2302;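 active means growth inhibition above 50% at the single 2 µM test dose, taken to imply half-maximal potency below 2 µM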;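 further: 0% = DMSO untreated growth and 100% = chloroquine plus artemisinin killed control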); settings: P. falciparum Dd2 in RBCs, LDH growth readout, 72 h; at 2 µM; active compounds read high
[2] = HepG2 cytotoxicity, primary screen, cytotoxicity control for P. falciparum antimalarial project, cell-based, ATP luminescence (AID 2303;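 active means inhibition above 50%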;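 further: 0% = DMSO wells and 100% = digitonin-killed cells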); settings: HepG2 viability, 24-48 h, at 10 µM, active compounds read high
[3] = target: L-lactate dehydrogenase (Plasmodium falciparum (isolate CDC / Honduras)) (UniProt Q27743); assay: PfLDH activity inhibition – cell lysate, 3D7 strain, counter-screen for P. falciparum growth inhibition project (AID 2304);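 further: 0% = vehicle and 100% = reference inhibitor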; settings: P. falciparum 3D7 crude extract, LDH APAD/NBT absorbance; at 2 µM; active compounds read high
Chain of L-lactate dehydrogenase (Plasmodium falciparum (isolate CDC / Honduras)) (Q27743 whole entry, looked up): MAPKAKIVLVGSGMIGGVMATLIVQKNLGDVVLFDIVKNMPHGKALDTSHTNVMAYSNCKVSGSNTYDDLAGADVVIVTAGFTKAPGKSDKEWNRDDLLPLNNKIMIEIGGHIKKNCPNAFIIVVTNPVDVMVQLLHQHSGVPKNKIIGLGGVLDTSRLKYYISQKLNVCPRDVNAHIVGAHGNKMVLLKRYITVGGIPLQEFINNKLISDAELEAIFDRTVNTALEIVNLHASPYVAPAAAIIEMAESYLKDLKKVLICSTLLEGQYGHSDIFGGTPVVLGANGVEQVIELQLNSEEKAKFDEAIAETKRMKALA

[4] = inhibition of 3D7 malaria parasite growth – strain 3D7 (AID 2306);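 further: 0% = DMSO wells and 100% = chloroquine plus artemisinin control wells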; settings: P. falciparum 3D7 erythrocytic growth, LDH absorbance, 72 h; at 2 µM; active compounds read high
[5] = target: Calcium-dependent protein kinase 1 (Plasmodium falciparum (isolate 3D7)) (UniProt P62344); assay: PfCDPK1 kinase inhibitors, biochemical, TCAMS library (AID 1159585; cut-off not given, nearly all actives have IC50 up to about 0.98 µM;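 further: inhibitors leave more ATP so luminescence rises with inhibition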); settings: recombinant PfCDPK1, Kinase-Glo ATP depletion luminescence
Chain of Calcium-dependent protein kinase 1 (Plasmodium falciparum (isolate 3D7)) (P62344 whole entry, looked up): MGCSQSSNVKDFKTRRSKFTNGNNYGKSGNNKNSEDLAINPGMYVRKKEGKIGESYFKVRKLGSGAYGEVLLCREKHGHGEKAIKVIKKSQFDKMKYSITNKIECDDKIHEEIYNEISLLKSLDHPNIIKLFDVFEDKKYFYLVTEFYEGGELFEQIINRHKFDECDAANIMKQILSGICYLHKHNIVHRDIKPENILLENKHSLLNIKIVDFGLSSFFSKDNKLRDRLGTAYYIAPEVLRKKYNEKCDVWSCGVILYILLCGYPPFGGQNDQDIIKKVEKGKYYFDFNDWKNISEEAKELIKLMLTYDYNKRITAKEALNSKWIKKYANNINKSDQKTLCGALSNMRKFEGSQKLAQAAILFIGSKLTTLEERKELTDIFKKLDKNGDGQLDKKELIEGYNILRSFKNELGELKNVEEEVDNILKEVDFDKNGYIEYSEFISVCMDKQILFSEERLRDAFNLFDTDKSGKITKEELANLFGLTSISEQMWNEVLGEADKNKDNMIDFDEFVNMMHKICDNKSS

[6] = target: Plasmodium falciparum protein kinase 6 (PK6, PF3D7_1337100) (UniProt Q8IDW1); assay: PfPK6 kinase inhibitors, biochemical, TCAMS library (AID 1159586); settings: recombinant PfPK6, Kinase-Glo ATP depletion luminescence
Chain of Plasmodium falciparum protein kinase 6 (PK6, PF3D7_1337100) (Q8IDW1 1-305): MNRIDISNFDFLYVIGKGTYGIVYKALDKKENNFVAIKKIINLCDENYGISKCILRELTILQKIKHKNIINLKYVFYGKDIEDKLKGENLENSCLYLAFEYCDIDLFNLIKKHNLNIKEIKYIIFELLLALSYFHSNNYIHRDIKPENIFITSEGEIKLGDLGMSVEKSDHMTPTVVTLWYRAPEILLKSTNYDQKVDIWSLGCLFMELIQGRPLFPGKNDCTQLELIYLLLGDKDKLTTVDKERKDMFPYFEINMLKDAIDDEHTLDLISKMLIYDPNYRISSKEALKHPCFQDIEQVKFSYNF

[7] = target: Protein kinase 7 (PK7), Plasmodium falciparum 3D7 (PF3D7_0213400) (UniProt Q7YTF7); assay: inhibition of Plasmodium PK7 catalytic activity – biochemical, TCAMS antimalarial set, Kinase-Glo luminescence (AID 1159587); settings: recombinant PfPK7, Kinase-Glo ATP depletion luminescence
Chain of Protein kinase 7 (PK7), Plasmodium falciparum 3D7 (PF3D7_0213400) (Q7YTF7 1-343): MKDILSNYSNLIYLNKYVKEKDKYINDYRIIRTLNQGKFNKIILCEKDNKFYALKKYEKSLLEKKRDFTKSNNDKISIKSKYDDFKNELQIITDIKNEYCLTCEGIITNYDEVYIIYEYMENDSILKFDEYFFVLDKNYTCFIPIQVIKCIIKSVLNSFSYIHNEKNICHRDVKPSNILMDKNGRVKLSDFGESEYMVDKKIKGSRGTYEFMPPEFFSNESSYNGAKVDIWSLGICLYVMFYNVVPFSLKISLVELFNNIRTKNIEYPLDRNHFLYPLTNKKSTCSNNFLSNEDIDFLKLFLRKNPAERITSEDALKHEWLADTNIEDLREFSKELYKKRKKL

[8] = target: Calcium-dependent protein kinase 4 (Plasmodium falciparum (isolate 3D7)) (UniProt Q8IBS5); assay: PfCDPK4 kinase inhibitors, biochemical, TCAMS library (AID 1159588; cut-off not given, nearly all actives have IC50 up to about 0.91 µM); settings: recombinant PfCDPK4, Kinase-Glo ATP depletion luminescence
Chain of Calcium-dependent protein kinase 4 (Plasmodium falciparum (isolate 3D7)) (Q8IBS5 whole entry, looked up): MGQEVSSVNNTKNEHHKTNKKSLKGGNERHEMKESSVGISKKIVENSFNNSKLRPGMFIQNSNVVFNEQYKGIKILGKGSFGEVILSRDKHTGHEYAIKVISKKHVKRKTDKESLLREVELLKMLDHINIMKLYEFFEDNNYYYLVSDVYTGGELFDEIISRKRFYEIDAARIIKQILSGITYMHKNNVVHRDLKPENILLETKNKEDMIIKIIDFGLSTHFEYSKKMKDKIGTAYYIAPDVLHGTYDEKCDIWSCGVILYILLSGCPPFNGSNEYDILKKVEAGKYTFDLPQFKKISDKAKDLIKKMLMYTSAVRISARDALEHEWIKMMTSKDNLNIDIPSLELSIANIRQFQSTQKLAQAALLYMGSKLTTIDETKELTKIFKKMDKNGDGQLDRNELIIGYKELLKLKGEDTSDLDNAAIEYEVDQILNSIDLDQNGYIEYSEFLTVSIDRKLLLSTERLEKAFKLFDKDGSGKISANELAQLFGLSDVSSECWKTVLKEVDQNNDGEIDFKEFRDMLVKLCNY

COc1cc2nc(NCCC(C)C)n3nc(-c4ccccc4)nc3c2cc1OC
active: growth inhibition [1] 97% | growth inhibition [4] 94%
inactive: inhibition [2] -7% | inhibition [3] 4% | outcome [5] | outcome [6] | outcome [7] | outcome [8]

CCN(CC)CCCC(C)Nc1c(-c2ccc(Br)cc2)cnc2ccccc12 (stereo not drawn)
inactive: inhibition [2] 7% | inhibition [3] -1% | outcome [5] | outcome [6] | outcome [7] | outcome [8]
active: growth inhibition [1] 95% | growth inhibition [4] 100%

CC(C)c1ccc(NC(=O)N2CCc3ccc(OCCN(C(C)C)C(C)C)cc32)c(Br)c1
inactive: growth inhibition [1] 5% | inhibition [2] 6% | inhibition [3] 2% | outcome [5] | outcome [6] | outcome [7] | outcome [8]
active: growth inhibition [4] 86%

CCOc1cc(C)ccc1C1CCN(CCCCNC(=O)c2ccc(NC(=O)c3cc(Cl)cc(Cl)c3)cc2)CC1
active: growth inhibition [1] 78% | growth inhibition [4] 99%
inactive: inhibition [2] 4% | inhibition [3] -5% | outcome [5] | outcome [6] | outcome [7] | outcome [8]

Cn1c(N)c(C(=O)CSc2nnc(-c3cccs3)n2Cc2ccccc2)c(=O)n(C)c1=O
active: growth inhibition [1] 68% | growth inhibition [4] 85%
inactive: inhibition [2] -13% | inhibition [3] -3% | outcome [5] | outcome [6] | outcome [7] | outcome [8]

CCc1c[nH]c2c(N3CCCC3=O)cc(C(=O)N[C@@H](Cc3ccccc3)[C@H](O)CNC(C)(C)c3cccc(OC)c3)cc12
inactive: inhibition [2] 0% | inhibition [3] 2% | outcome [5] | outcome [6] | outcome [7] | outcome [8]
active: growth inhibition [1] 98% | growth inhibition [4] 93%

CC(Cc1ccc(NC(=O)c2ccc(CC(C)NCc3ccc(Cl)cc3)cc2)cc1)NCCc1cccc(Cl)c1 (stereo not drawn)
active: growth inhibition [1] 75% | inhibition [2] 95% | growth inhibition [4] 101%
inactive: inhibition [3] -5% | outcome [5] | outcome [6] | outcome [7] | outcome [8]

CCc1nc2nc(C)cc(Nc3ccc(F)c(Cl)c3)n2n1
inactive: inhibition [2] 2% | inhibition [3] -3% | outcome [5] | outcome [6] | outcome [7] | outcome [8]
active: growth inhibition [1] 77% | growth inhibition [4] 90%

COc1cc(N(Cc2ccc(F)cc2)C(=O)c2ccc(-c3ccccc3)cc2)ccc1OCCN1CCCC1
inactive: growth inhibition [1] 4% | inhibition [2] 11% | inhibition [3] -4% | outcome [5] | outcome [6] | outcome [7] | outcome [8]
active: growth inhibition [4] 93%

COc1ccc(C2C(C(=O)OC3CCCC3)=C(C)NC3=C2C(=O)CCC3)cc1Br (stereo not drawn)
active: growth inhibition [1] 77% | growth inhibition [4] 94%
inactive: inhibition [2] -2% | inhibition [3] 5% | outcome [5] | outcome [6] | outcome [7] | outcome [8]

CC(CN(C)C)C(=O)Nc1ccc(-c2ccc(-c3nc4ccc(F)cc4[nH]3)cc2)cc1 (stereo not drawn)
inactive: inhibition [2] 14% | inhibition [3] -2% | outcome [5] | outcome [6] | outcome [7] | outcome [8]
active: growth inhibition [1] 95% | growth inhibition [4] 101%

COc1cccc(C2C(C(=O)Nc3ccccc3)=C(C)N=c3s/c(=C\c4ccc(O)cc4)c(=O)n32)c1 (stereo not drawn)
active: growth inhibition [1] 97% | growth inhibition [4] 97%
inactive: inhibition [2] 15% | inhibition [3] 6% | outcome [5] | outcome [6] | outcome [7] | outcome [8]

CNCCNCc1cccc(-c2cccc(-c3nc4c(C)cccc4[nH]3)c2)c1
inactive: growth inhibition [1] 9% | inhibition [2] 6% | inhibition [3] 1% | outcome [5] | outcome [6] | outcome [7] | outcome [8]
active: growth inhibition [4] 98%

CCOc1c(CNCCCCCCNCc2ccc3ccccc3c2OCC)ccc2ccccc12
active: growth inhibition [1] 78% | inhibition [2] 100% | growth inhibition [4] 99%
inactive: inhibition [3] 6% | outcome [5] | outcome [6] | outcome [7] | outcome [8]

CN1CCN(c2ccc(Nc3ccnc4ccc(-c5ccccc5)cc34)cc2)CC1
inactive: inhibition [2] 20% | inhibition [3] -2% | outcome [5] | outcome [6] | outcome [7] | outcome [8]
active: growth inhibition [1] 101% | growth inhibition [4] 101%

OCCCCCCNc1nc(NCc2ccccc2-c2ccc(C(F)(F)F)cc2)nc(N2CCNCC2)n1
inactive: growth inhibition [1] 16% | inhibition [2] 13% | inhibition [3] 2% | outcome [5] | outcome [6] | outcome [7] | outcome [8]
active: growth inhibition [4] 89%

CCOc1c(Cl)cc(Cl)cc1CNCCCNc1nc2ccccc2[nH]1
inactive: growth inhibition [1] 1% | inhibition [2] 18% | inhibition [3] -7% | outcome [5] | outcome [6] | outcome [7] | outcome [8]
active: growth inhibition [4] 94%

Cc1c(C)c2c(c(C)c1O)CC[C@@](C)(C(=O)N1CCC(CCN3CCC(c4c[nH]c5ccccc45)CC3)CC1)O2
inactive: inhibition [2] 37% | inhibition [3] 6% | outcome [5] | outcome [6] | outcome [7] | outcome [8]
active: growth inhibition [1] 91% | growth inhibition [4] 98%

COc1ccc(CNCc2cccc(-c3ccc(-c4nc5c(C)cccc5[nH]4)s3)c2)cc1
inactive: inhibition [2] 24% | inhibition [3] 7% | outcome [5] | outcome [6] | outcome [7] | outcome [8]
active: growth inhibition [1] 65% | growth inhibition [4] 103%

Brc1cccc(Nc2nccc(Nc3ccc(Oc4ccccc4)cc3)n2)c1
inactive: growth inhibition [1] 5% | inhibition [2] -6% | inhibition [3] -4% | outcome [5] | outcome [6] | outcome [7] | outcome [8]
active: growth inhibition [4] 89%

O=C(Nc1ccc(Cl)c(Cl)c1)Nc1ccc2c(c1)CCNCC2
inactive: growth inhibition [1] 37% | inhibition [2] 13% | inhibition [3] -1% | outcome [5] | outcome [6] | outcome [7] | outcome [8]
active: growth inhibition [4] 86%

CNc1c2c(nc3ccc(NC(=O)CCCCCCc4ccccc4)cc13)CCCC2
inactive: inhibition [2] 0% | inhibition [3] 0% | outcome [5] | outcome [6] | outcome [7] | outcome [8]
active: growth inhibition [1] 82% | growth inhibition [4] 100%

COc1cc(C)ccc1S(=O)(=O)N1CCCCC(c2ccc(C(F)(F)F)cc2)=N1
active: growth inhibition [1] 89% | growth inhibition [4] 92%
inactive: inhibition [2] 16% | inhibition [3] -1% | outcome [5] | outcome [6] | outcome [7] | outcome [8]

Oc1ccc(-c2cc(-c3ccc(O)cc3)nc(-c3ccccc3)n2)cc1
active: growth inhibition [1] 97% | growth inhibition [4] 96%
inactive: inhibition [2] 0% | inhibition [3] -1% | outcome [5] | outcome [6] | outcome [7] | outcome [8]

CC(C)NCc1ccc(-c2ccc(-c3nc4ccc(F)cc4[nH]3)cc2)cc1
inactive: inhibition [2] 14% | inhibition [3] -5% | outcome [5] | outcome [6] | outcome [7] | outcome [8]
active: growth inhibition [1] 100% | growth inhibition [4] 101%

CC(=O)Nc1ccc(C2NC(=O)NC(c3ccccc3)=C2c2nc3ccccc3s2)cc1 (stereo not drawn)
active: growth inhibition [1] 96% | growth inhibition [4] 93%
inactive: inhibition [2] -3% | inhibition [3] 3% | outcome [5] | outcome [6] | outcome [7] | outcome [8]

O=C(Nc1ccc(C2=NC3CCCCC3N2)cc1)Nc1ccc(C2=NC3CCCCC3N2)cc1 (stereo not drawn)
active: growth inhibition [1] 76% | growth inhibition [4] 88%
inactive: inhibition [2] 7% | inhibition [3] 0% | outcome [5] | outcome [6] | outcome [7] | outcome [8]

O=C(/C=C/c1c(Cl)cccc1Cl)NC1CCC(CN2CCC(c3c[nH]c4ccncc34)CC2)CC1 (stereo not drawn)
active: growth inhibition [1] 100% | inhibition [2] 78% | growth inhibition [4] 99%
inactive: inhibition [3] 2% | outcome [5] | outcome [6] | outcome [7] | outcome [8]

C[C@H](Cc1ccc(C(=O)OC(c2ccccc2)c2ccccc2)cc1)NC[C@H](O)c1ccccc1
active: growth inhibition [1] 98% | inhibition [2] 83% | growth inhibition [4] 100%
inactive: inhibition [3] -3% | outcome [5] | outcome [6] | outcome [7] | outcome [8]

C[C@@H](CNc1ccnc(Nc2ccc3[nH]c(=O)[nH]c3c2)n1)c1ccccc1
inactive: growth inhibition [1] 1% | inhibition [2] 42% | inhibition [3] -3% | outcome [5] | outcome [6] | outcome [7] | outcome [8]
active: growth inhibition [4] 100%

Cc1cc(F)ccc1[C@H]1C[C@H](N2CCOCC2)CCN1C(=O)N(C)[C@@H](C)c1cc(C(F)(F)F)cc(C(F)(F)F)c1
active: growth inhibition [1] 99% | growth inhibition [4] 100%
inactive: inhibition [2] 4% | inhibition [3] 3% | outcome [5] | outcome [6] | outcome [7] | outcome [8]

CCOC(=O)C(=O)N1c2ccc(OCC)cc2-c2c(ssc2=S)C1(C)C
inactive: inhibition [2] 5% | inhibition [3] -4% | outcome [5] | outcome [6] | outcome [7] | outcome [8]
active: growth inhibition [1] 100% | growth inhibition [4] 99%

Cc1cnc(-c2ccc(NC(=O)c3coc4ccc(N5C[C@@H](C)N(C)[C@@H](C)C5)cc34)cc2)o1
inactive: growth inhibition [1] 39% | inhibition [2] 18% | inhibition [3] 1% | outcome [5] | outcome [6] | outcome [7] | outcome [8]
active: growth inhibition [4] 96%

O=C(N[C@@H](Cc1ccccc1)C(=O)NC1CCCCCC1)c1ccc(O)c(-c2ccc(Cl)c(Cl)c2)c1
active: growth inhibition [1] 99% | growth inhibition [4] 92%
inactive: inhibition [2] -6% | inhibition [3] -9% | outcome [5] | outcome [6] | outcome [7] | outcome [8]

COc1ccc2nc(C)cc(NN=Cc3ccc(Cl)cc3)c2c1
active: growth inhibition [1] 100% | growth inhibition [4] 100%
inactive: inhibition [2] 2% | inhibition [3] 3% | outcome [5] | outcome [6] | outcome [7] | outcome [8]

O=C(c1cc2ccccc2o1)N1CCc2cc3nccc(N4CCN5CCC[C@H]5C4)c3cc21
inactive: inhibition [3] 2% | outcome [5] | outcome [6] | outcome [7] | outcome [8]
active: growth inhibition [1] 101% | inhibition [2] 62% | growth inhibition [4] 99%

O=C(Nc1cccc(Cl)c1N1CCOCC1)C(Cl)(Cl)Cl
active: growth inhibition [1] 95% | growth inhibition [4] 96%
inactive: inhibition [2] 3% | inhibition [3] -3% | outcome [5] | outcome [6] | outcome [7] | outcome [8]

COc1ccccc1-n1c(-c2ccc3ccccc3c2)csc1=NC(=O)c1ccccc1
active: growth inhibition [1] 79% | growth inhibition [4] 93%
inactive: inhibition [2] -6% | inhibition [3] -1% | outcome [5] | outcome [6] | outcome [7] | outcome [8]

C[C@H]1CN(Cc2cccc(-c3cc(CNC(=O)c4cccc(C(=O)c5ccc(Cl)c(Cl)c5)c4)ccc3F)c2)CCN1
active: growth inhibition [4] 85%
inactive: growth inhibition [1] 42% | inhibition [2] 40% | inhibition [3] 2% | outcome [5] | outcome [6] | outcome [7] | outcome [8]

COc1ccccc1CN1CCC(NC(=O)c2ccc(-c3cccc(C(F)(F)F)c3)s2)CC1
active: inhibition [2] 83% | growth inhibition [4] 85%
inactive: growth inhibition [1] 12% | inhibition [3] -2% | outcome [5] | outcome [6] | outcome [7] | outcome [8]

Cc1nc2ccc3ccc(CNc4ccc(C#N)cc4)cc3c2c(=O)[nH]1
inactive: inhibition [3] 8% | outcome [5] | outcome [6] | outcome [7] | outcome [8]
active: growth inhibition [1] 56% | inhibition [2] 55% | growth inhibition [4] 84%
